{
  "source": "PubChem BioAssay (Tox21)",
  "key": {"[1]": {"biological_target": "Aromatase (Homo sapiens) (UniProt P11511)", "sequence (P11511 whole entry, looked up)": "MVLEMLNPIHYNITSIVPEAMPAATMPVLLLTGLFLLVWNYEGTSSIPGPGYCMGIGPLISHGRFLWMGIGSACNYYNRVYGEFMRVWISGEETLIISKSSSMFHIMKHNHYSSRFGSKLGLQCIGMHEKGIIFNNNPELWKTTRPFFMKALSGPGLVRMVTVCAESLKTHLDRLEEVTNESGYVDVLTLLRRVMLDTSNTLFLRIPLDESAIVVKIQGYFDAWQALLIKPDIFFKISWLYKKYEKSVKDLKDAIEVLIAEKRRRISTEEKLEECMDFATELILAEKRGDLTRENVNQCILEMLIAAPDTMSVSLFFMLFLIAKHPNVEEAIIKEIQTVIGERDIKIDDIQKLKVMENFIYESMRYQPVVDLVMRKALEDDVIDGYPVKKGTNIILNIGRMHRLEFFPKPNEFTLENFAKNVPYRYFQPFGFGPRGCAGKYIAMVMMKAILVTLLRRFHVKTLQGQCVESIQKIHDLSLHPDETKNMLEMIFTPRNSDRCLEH", "test": "qHTS assay to identify aromatase inhibitors (AID 743083; active = well fitted curve in the direction sought with a large enough effect in the repeat runs; an effect the other way counts as inactive or inconclusive; also: nearly all actives have a fitted effect of over 55% in size)"}, "[2]": {"biological_target": "Aryl hydrocarbon receptor (Homo sapiens) (UniProt P35869)", "sequence (P35869 whole entry, looked up)": "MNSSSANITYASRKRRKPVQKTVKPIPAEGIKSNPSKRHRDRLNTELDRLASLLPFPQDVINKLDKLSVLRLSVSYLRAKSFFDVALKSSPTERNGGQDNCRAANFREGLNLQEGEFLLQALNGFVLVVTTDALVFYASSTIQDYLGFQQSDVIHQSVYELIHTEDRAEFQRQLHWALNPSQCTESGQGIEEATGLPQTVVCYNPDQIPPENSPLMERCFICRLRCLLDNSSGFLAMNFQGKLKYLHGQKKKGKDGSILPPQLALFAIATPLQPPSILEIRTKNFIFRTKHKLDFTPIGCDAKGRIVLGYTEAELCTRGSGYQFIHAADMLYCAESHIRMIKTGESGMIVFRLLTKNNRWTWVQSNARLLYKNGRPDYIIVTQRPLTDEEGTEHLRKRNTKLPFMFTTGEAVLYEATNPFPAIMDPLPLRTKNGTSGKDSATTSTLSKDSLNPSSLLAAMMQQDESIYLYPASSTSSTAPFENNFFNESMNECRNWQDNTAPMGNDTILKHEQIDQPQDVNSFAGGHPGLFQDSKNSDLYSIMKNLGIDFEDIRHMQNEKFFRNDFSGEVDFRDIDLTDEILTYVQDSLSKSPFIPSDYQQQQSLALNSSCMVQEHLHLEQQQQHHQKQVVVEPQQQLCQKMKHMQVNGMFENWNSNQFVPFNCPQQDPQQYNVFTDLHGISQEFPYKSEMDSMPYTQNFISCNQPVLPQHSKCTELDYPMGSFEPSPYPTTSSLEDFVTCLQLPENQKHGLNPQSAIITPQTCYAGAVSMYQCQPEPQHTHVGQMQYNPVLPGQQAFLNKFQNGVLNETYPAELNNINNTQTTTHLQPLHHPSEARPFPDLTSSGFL", "test": "qHTS assay to identify small molecule that activate the aryl hydrocarbon receptor (AhR) signaling pathway (AID 743085; active = well fitted curve in the direction sought with a large enough effect in the repeat runs; an effect the other way counts as inactive or inconclusive; also: nearly all actives have a fitted effect of over 15% in size)", "method_in_brief": "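HepG2 cells (HG2L7.5c1) stably carrying a firefly luciferase reporter driven by 20 dioxin responsive elements were exposed to compound for 24 h at 37C after a 5 h settling period; luminescence rise (ONE-Glo) indicated activation.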"}, "[3]": {"test": "qHTS assay to identify small molecule agonists of H2AX (AID 1224845; active = well fitted activation curve with a large enough effect in the signal ratio in the repeat runs, not every such curve was filed as active; the % refers to the signal ratio; also: potency is read from the fitted curve at half-maximal effect)", "method_in_brief": "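Wild-type CHO-K1 cells plated overnight, then exposed 3 hr at 37C to compounds at 15 concentrations (0.76% DMSO). Lysed, then HTRF anti-pH2AX(S139)-cryptate/anti-H2AX-d2 detection after 24 hr at room temperature; emissions 665 and 620 nm.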"}, "[4]": {"biological_target": "Acetylcholinesterase (Homo sapiens) (UniProt P22303)", "sequence (P22303 whole entry, looked up)": "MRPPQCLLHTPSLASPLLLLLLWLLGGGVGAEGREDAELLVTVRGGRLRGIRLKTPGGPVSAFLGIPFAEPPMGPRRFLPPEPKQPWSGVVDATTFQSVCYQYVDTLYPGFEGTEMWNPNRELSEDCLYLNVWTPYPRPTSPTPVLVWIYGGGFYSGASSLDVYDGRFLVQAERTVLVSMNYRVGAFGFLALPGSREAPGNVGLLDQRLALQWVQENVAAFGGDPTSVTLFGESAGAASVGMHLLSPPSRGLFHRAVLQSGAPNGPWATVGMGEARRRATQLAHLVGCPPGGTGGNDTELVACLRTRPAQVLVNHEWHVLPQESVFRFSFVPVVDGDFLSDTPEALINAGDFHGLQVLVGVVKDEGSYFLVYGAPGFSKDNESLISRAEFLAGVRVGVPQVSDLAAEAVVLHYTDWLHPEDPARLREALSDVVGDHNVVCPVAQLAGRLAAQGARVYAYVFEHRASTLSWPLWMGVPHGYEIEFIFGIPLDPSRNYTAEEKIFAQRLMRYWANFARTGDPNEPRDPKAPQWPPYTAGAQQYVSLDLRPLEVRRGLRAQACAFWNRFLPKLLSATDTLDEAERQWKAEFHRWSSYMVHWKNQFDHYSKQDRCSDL", "test": "Acetylcholinesterase (AChE) small molecule antagonists: colormetric cell-based qHTS assay (AID 1347395); also: nearly all actives have a fitted effect of over 30% in size", "method_in_brief": "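SH-SY5Y cells, plated overnight at 37 C, were exposed to compounds for 30 min at 37 C and 5% CO2. Acetylthiocholine plus DTNB was then added, and thiocholine from endogenous AChE was quantified colorimetrically after 90 min at 37 C.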"}, "[5]": {"biological_target": "Acetylcholinesterase (Homo sapiens) (UniProt P22303)", "test": "Acetylcholinesterase (AChE) small molecule antagonists: enzyme-based qHTS assay (AID 1347397); also: nearly all actives have a fitted effect of over 55% in size", "conditions": "Potency: AChE enzyme activity inhibition; outcome: AChE enzyme activity inhibition", "method_in_brief": "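Tox21 library chemicals are tested in qHTS format against recombinant human AChE. The enzyme, dispensed at 50 mU/mL, sits with compound for 30 min at room temperature. A DTNB–acetylthiocholine cocktail follows, and colour is read after 10 min.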"}, "[6]": {"biological_target": "Acetylcholinesterase (Homo sapiens) (UniProt P22303)", "test": "Acetylcholinesterase (AChE) small molecule antagonists: fluorescence cell-based qHTS assay (AID 1347398); also: nearly all actives have a fitted effect of over 50% in size", "conditions": "Potency: AChE activity; outcome: AChE activity", "method_in_brief": "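Cellular AChE inhibition: SH-SY5Y cells treated with test chemical for 30 min at 37 C, then acetylthiocholine hydrolysis followed over 40 min at room temperature via thiocholine-reactive Thiolite Green fluorescence (490/520 nm).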"}, "[7]": {"biological_target": "Acetylcholinesterase (Homo sapiens) (UniProt P22303)", "test": "Acetylcholinesterase (AChE) small molecule antagonists: enzyme-based qHTS assay with human liver microsomes (AID 1347399); also: nearly all actives have a fitted effect of over 60% in size", "conditions": "Potency: qHTS inhibition; outcome: qHTS inhibition", "method_in_brief": "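Recombinant human AChE (50 mU/mL in the enzyme mix) and human liver microsomes (0.25 mg/mL final) were preincubated with compound and NADPH (0.25 mg/mL final) for 30 min at 37 C. Acetylthiocholine/DTNB was then added; thiocholine was read colorimetrically after 10 min at room temperature.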"}, "[8]": {"test": "qHTS assay for small molecule agonists of the p53 signaling pathway (AID 651631); also: nearly all actives have a fitted effect of over 15% in size", "method_in_brief": "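HCT-116 cells carrying a stable p53 response element–beta-lactamase reporter were plated, rested 5 h at 37 °C, then exposed to compound in DMSO for 16 h at 37 °C; reporter activity was read as FRET substrate fluorescence after 2 h at room temperature.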"}, "[9]": {"test": "qHTS assay to identify small molecule agonists of the estrogen related receptor (ERR) signaling pathway from Tox21 library (AID 1224849); also: nearly all actives have a fitted effect of over 15% in size", "conditions": "ERR reporter cell line, ONE-Glo luciferase, 18 h; at 92.4 µM (top of the series) unless noted", "method_in_brief": "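Reporter cells (ERR, NTP source) treated with Tox21 10K compounds 18 h, 37 C. Readout: ONE-Glo luminescence, 30 min RT.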"}},
  "note": "Values without a mark were called inactive. Records with an inconclusive call do not appear. A call without a number means that no potency is given here. The source made the active and inactive calls. Unless noted, calls follow the shape of the full dose curve.",
  "data": [
    {"smiles": "ClC(Cl)(Cl)c1ccc(C(Cl)(Cl)Cl)cc1", "values": [
      {"measurement": "Potency", "setting": "[1]", "result": "inactive"},
      {"measurement": "Potency", "setting": "[2]", "result": "inactive"},
      {"measurement": "Potency", "setting": "[3]", "result": "112 µM (active)"},
      {"measurement": "Potency", "setting": "[4]", "result": "inactive"},
      {"measurement": "Potency", "setting": "[5]", "result": "inactive"},
      {"measurement": "Potency", "setting": "[6]", "result": "inactive"},
      {"measurement": "Potency", "setting": "[7]", "result": "inactive"}
    ]},
    {"smiles": "CC(CCl)OP(=O)(OC(C)CCl)OC(C)CCl", "note": "(stereo not given)", "values": [
      {"measurement": "Potency", "setting": "[8]", "result": "inactive"},
      {"measurement": "Potency", "setting": "[1]", "result": "inactive"},
      {"measurement": "Potency", "setting": "[2]", "result": "inactive"},
      {"measurement": "activity change, positive = activation", "setting": "[9]", "result": -19.5, "unit": "%"},
      {"measurement": "Potency", "setting": "[4]", "result": "inactive"},
      {"measurement": "Potency", "setting": "[5]", "result": "inactive"},
      {"measurement": "Potency", "setting": "[6]", "result": "inactive"},
      {"measurement": "Potency", "setting": "[7]", "result": "inactive"}
    ]}
  ]
}
